Results filed as inconclusive are left out. Entries that show only a call come without a potency. The source made the active and inactive calls. Unless noted, the call rests on the fitted dose curve.
Columns and labels:
[1] = Nuclear factor erythroid 2-related factor 2/antioxidant responsive element (Nrf2/ARE) small molecule agonists: qHTS cell viability counter screen in human keratinocytes (AID 1919968; active means well fitted curve in the direction sought with a large enough effect in the repeat runs; an effect the other way counts as inactive or inconclusive; further: nearly all actives have a fitted effect of over 55% in size)
Method in brief: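 In human HaCaT keratinocytes stably expressing an ARE-driven luciferase, compound exposure lasted 23 h at 37 C under 5% CO2. Viable cells are quantified with a protease-based fluorogenic reagent (CellTiter-Fluor) read 1 h after addition.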

[2] = Nuclear factor erythroid 2-related factor 2/antioxidant responsive element (Nrf2/ARE) small molecule agonists: luciferase reporter gene qHTS assay in human keratinocytes (AID 1919969); further: nearly all actives have a fitted effect of over 35% in size; further: potency means the concentration at half of the fitted maximal effect
[3] = target: Gonadotropin-releasing hormone receptor (Homo sapiens) (UniProt P30968); experiment: Human gonadotropin-releasing hormone receptor (GnRHR) small molecule agonists, calcium flux assay in GnRHR-HEK293 cells (AID 1920063); further: nearly all actives have a fitted effect of over 35% in size
Sequence of Gonadotropin-releasing hormone receptor (Homo sapiens) (P30968 whole entry, looked up): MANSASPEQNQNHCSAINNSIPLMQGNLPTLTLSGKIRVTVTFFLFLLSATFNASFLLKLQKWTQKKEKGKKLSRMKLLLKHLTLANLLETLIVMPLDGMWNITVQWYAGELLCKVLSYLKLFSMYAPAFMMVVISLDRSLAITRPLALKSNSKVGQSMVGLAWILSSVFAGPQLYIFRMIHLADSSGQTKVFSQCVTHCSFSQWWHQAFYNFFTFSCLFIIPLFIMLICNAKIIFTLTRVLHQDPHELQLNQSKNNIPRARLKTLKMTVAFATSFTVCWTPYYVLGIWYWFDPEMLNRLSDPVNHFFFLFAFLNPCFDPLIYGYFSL
Method in brief: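 Intracellular calcium rise is the read-out: engineered human GnRHR HEK293 cells, dye-loaded, are exposed to DMSO-dissolved compounds and fluorescence at Ex/Em 480/540 is tracked for 3 min.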

[4] = target: KiSS-1 receptor (Homo sapiens) (UniProt Q969F8); experiment: Human kisspeptin (KISS1R) small molecule agonists, calcium flux assay in KISS1R-HEK293 cells (AID 1920064; active means well fitted curve in the direction sought with a large enough effect in the repeat runs; an effect the other way counts as inactive or inconclusive)
Sequence of KiSS-1 receptor (Homo sapiens) (Q969F8 whole entry, looked up): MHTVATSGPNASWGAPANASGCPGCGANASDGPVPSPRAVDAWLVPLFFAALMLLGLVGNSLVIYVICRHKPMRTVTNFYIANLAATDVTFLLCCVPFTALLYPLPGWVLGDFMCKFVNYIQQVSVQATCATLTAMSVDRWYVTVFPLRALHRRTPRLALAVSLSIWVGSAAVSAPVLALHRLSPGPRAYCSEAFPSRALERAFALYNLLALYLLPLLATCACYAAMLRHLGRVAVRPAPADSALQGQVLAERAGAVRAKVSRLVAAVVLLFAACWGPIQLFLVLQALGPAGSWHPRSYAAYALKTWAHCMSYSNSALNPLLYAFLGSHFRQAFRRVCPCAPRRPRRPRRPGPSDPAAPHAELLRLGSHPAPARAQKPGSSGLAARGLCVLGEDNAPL
Method in brief: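 Concentration-response testing used 15 concentrations in triplicate on human KISS1R-expressing HEK293 cells. Calcium-dependent fluorescence (Ex/Em 480/540) was followed kinetically for 3 min after compound transfer.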

[5] = G protein-coupled receptor (GPCR) small molecule agonists, calcium flux assay: HEK293 wild type cell line counter screen (AID 1920065)
Method in brief: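 Fluorescence intensity signals activation. After overnight (18 h) culture and a 1 h calcium dye load at 37 C, compounds are added by pin tool and the plate read at 480/540 nm for 3 min in 1 s steps.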

[6] = p53 small molecule agonists, cell-based qHTS assay with human liver microsomes: qHTS cell viability counter screen (AID 1963579); further: nearly all actives have a fitted effect of over 45% in size; further: potency means the concentration at half of the fitted maximal effect
Method in brief: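 p53RE-bla cells (4,000/well) were pre-incubated 5 h at 37 C, then given compounds in DMSO plus human liver microsomes (0.5 mg/mL final) and NADPH (0.5 mg/mL final) for 16 h at 37 C. Viability was read by CellTiter-Glo luminescence.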

[7] = p53 small molecule agonists, cell-based qHTS assay with rat liver microsomes: qHTS cell viability counter screen (AID 1963580); further: nearly all actives have a fitted effect of over 45% in size
Method in brief: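 Counter screen for cytotoxicity under metabolic activation: rat liver microsomes and NADPH, 0.5 mg/mL final each, added with compounds to p53RE-bla HCT-116 cells; 16 h at 37 C, then ATP luminescence read.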

[8] = p53 small molecule agonists, cell-based qHTS assay: qHTS cell viability counter screen (AID 1963581); further: nearly all actives have a fitted effect of over 45% in size
Method in brief: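 Luminescence from CellTiter-Glo, reflecting ATP content, serves as the cytotoxicity measure; it is taken after the 2 h reporter substrate step in HCT-116 p53RE-bla cells dosed for 16 h at 37 C.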

[9] = target: 5-hydroxytryptamine receptor 2A (Homo sapiens) (UniProt P28223); experiment: 5-hydroxytryptamine receptor 2A (HTR2A) small molecule antagonists, cell-based qHTS assay (AID 1963586); further: nearly all actives have a fitted effect of over 45% in size
Sequence of 5-hydroxytryptamine receptor 2A (Homo sapiens) (P28223 whole entry, looked up): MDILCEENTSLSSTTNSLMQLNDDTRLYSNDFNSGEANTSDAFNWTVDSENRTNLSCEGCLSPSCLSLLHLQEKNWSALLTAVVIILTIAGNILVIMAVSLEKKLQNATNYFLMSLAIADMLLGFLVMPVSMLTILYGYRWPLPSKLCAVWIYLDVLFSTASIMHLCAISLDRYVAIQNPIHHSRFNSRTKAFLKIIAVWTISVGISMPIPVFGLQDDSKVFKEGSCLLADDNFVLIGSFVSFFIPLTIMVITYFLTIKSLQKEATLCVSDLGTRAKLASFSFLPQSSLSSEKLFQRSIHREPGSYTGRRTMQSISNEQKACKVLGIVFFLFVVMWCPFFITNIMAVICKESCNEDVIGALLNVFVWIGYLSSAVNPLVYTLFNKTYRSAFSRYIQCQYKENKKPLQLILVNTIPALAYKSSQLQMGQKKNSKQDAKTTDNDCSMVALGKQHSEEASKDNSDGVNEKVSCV
Method in brief: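 CHO cells stably expressing human HTR2A were plated for 18 h at 37 C, then loaded with calcium dye for 1 h. Compounds were preincubated 5 min at room temperature before DOI (4 nM solution) was added. Kinetic fluorescence was read for 3 min.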

[10] = target: 5-hydroxytryptamine receptor 2A (Homo sapiens) (UniProt P28223); experiment: 5-hydroxytryptamine receptor 2A (HTR2A) small molecule agonists, cell-based qHTS assay (AID 1963587); further: nearly all actives have a fitted effect of over 30% in size
Method in brief: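 HTR2A-CHO cells, plated 18 h at 37 C/5% CO2, dye-loaded 1 h at 37 C; compounds in DMSO added by pin tool (agonist mode). Intracellular calcium flux read as kinetic fluorescence on FDSS over 2 min at 1 s intervals.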

[11] = target: Muscarinic acetylcholine receptor M1 (Homo sapiens) (UniProt P11229); experiment: Cholinergic receptor muscarinic 1 (CHRM1) small molecule agonists, cell-based qHTS assay (AID 1963589); further: nearly all actives have a fitted effect of over 35% in size
Sequence of Muscarinic acetylcholine receptor M1 (Homo sapiens) (P11229 whole entry, looked up): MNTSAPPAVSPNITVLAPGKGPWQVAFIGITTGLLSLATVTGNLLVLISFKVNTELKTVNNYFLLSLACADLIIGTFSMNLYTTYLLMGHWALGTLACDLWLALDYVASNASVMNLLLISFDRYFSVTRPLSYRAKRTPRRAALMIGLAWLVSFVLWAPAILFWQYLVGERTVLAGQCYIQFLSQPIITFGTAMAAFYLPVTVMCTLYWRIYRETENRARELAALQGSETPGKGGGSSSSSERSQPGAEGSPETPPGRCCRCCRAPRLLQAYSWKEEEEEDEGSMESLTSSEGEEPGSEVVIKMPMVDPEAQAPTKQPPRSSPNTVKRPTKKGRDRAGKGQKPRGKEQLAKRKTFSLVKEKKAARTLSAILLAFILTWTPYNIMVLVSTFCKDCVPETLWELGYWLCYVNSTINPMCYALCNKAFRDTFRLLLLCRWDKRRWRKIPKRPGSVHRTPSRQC
Method in brief: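 Fluorescent calcium dye reports M1 activation in stably transfected CHO cells. Compounds, 15 concentrations, added after 1 h dye loading at 37 C; kinetic reading at 1 sec intervals.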

[12] = cAMP Responsive Elements (CRE) small molecule antagonists, cell-based qHTS assay (AID 1963591; active means well fitted inhibition curve with a large enough effect in the signal ratio in the repeat runs, not every such curve was filed as active; the % refers to the signal ratio)
Method in brief: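 Stimulation used NKH477 at a final 0.25 uM for 3 h in compound-treated CRE-bla HEK293T cells, seeded 18 h beforehand. Reporter activity was measured with LiveBLAzer B/G FRET substrate after 2 h at room temperature.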

[13] = target: Beta-2 adrenergic receptor (Homo sapiens) (UniProt P07550); experiment: Adrenergic beta2 receptor (ADRB2) small molecule antagonists, cell-based qHTS assay (AID 1963592); further: series mostly up to about 92 µM; nearly all actives have a fitted effect of over 50% in size
Sequence of Beta-2 adrenergic receptor (Homo sapiens) (P07550 whole entry, looked up): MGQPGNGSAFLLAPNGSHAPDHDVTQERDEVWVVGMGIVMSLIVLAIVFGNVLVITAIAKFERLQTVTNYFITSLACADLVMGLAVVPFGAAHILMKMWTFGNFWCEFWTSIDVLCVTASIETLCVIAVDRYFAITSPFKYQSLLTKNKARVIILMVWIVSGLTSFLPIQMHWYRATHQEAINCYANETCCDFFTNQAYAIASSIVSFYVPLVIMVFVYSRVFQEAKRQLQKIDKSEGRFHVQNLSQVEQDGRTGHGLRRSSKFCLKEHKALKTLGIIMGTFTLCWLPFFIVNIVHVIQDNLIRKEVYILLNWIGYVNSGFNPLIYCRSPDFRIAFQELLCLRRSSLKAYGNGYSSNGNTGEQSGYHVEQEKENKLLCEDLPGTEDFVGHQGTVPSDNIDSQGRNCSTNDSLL
Method in brief: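 Assay format: CHO-ADRB2 cells, 18-20hr seeding at 37C/5% CO2, then compound plus 1nM isoproterenol agonist mix for 0.5hr RT. Homogeneous time-resolved fluorescence cAMP detection after 1hr, expressed as 665/615 nm ratio.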

[14] = target: D(2) dopamine receptor (Homo sapiens) (UniProt P14416); experiment: Dopamine D2 receptor (DRD2) small molecule agonists, cell-based qHTS assay (AID 1963594); further: nearly all actives have a fitted effect of over 35% in size
Sequence of D(2) dopamine receptor (Homo sapiens) (P14416 whole entry, looked up): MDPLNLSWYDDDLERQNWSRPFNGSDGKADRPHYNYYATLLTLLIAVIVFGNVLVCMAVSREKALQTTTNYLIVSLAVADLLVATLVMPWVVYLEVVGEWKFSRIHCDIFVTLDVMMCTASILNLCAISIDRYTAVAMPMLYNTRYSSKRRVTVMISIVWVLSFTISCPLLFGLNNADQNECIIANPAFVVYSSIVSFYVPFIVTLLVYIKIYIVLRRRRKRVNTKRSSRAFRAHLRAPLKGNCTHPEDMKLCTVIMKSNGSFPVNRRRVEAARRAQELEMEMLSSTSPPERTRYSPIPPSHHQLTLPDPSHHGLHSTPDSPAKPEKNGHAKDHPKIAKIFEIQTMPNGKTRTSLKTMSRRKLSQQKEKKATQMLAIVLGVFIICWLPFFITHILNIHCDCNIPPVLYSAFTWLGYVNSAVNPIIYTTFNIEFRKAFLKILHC
Method in brief: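 HEK293 cells stably expressing DRD2 were cultured 24 h at 37 C, then given Ro20-1724 (0.1 mM final) and compounds for 10 min at room temperature. NKH477 (200nM) was then added for 30 min. cAMP was read by HTRF.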

[15] = target: D(2) dopamine receptor (Homo sapiens) (UniProt P14416); experiment: Dopamine D2 receptor (DRD2) small molecule antagonists, cell-based qHTS assay (AID 1963595; active means well fitted inhibition curve with a large enough effect in the signal ratio in the repeat runs, with a control signal flat; the % refers to the signal ratio)
Method in brief: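 Human DRD2 antagonist qHTS measuring cAMP by HTRF. The cells are exposed to compound for 10 min, then to NKH477 (200 nM) and quinpirole (12 nM) for 30 min at RT, with Ro20-1724 (0.1 mM) present throughout.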

[16] = cAMP Responsive Elements (CRE) small molecule agonists, cell-based qHTS assay (AID 1963590)
Method in brief: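 Compound exposure lasted 3 h at 37 C/5% CO2 in CRE-bla HEK 293T cells grown in assay medium with 10% dialyzed FBS and 25 mM HEPES. Reporter signal came from LiveBLAzer B/G FRET substrate, 2 h, room temperature.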

[17] = target: Muscarinic acetylcholine receptor M1 (Homo sapiens) (UniProt P11229); experiment: Cholinergic receptor muscarinic 1 (CHRM1) small molecule antagonists, cell-based qHTS assay (AID 1963588); further: nearly all actives have a fitted effect of over 40% in size; further: potency means the concentration at half of the fitted maximal effect
Method in brief: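 Compounds were tested at 15 concentrations in three independent runs. Dye-loaded CHRM1-CHO cells were exposed 5 min at room temperature before stimulation by acetylcholine added at 50nM. Intracellular calcium was read kinetically on FDSS for 3 min.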

[18] = target: Beta-2 adrenergic receptor (Homo sapiens) (UniProt P07550); experiment: Adrenergic beta2 receptor (ADRB2) small molecule agonists, cell-based qHTS assay (AID 1963593);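 further: CHO cells stably overexpressing human ADRB2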
Method in brief: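 CHO cells stably over-expressing ADRB2 were plated overnight at 37C, then dosed with compounds plus a stimulation mix containing 100uM IBMX and 25uM Ro-20-1724 for 0.5hr at room temperature. cAMP was measured by HTRF competition, 1hr.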

Row | Structure (SMILES) | Potency [1] | Potency [2] | Potency [3] | Potency [4] | Potency [5] | Potency [6] | Potency [7] | Potency [8] | Potency [9] | Potency [10] | Potency [11] | Potency [12] | Potency [13] | Potency [14] | Potency [15] | Potency [16] | Potency [17] | Potency [18]
1 | CC(C)(COC(=O)c1ccccc1)COC(=O)c1ccccc1 | inactive | inactive | inactive | inactive | inactive | inactive | inactive | inactive | inactive | inactive | inactive | inactive | inactive | inactive | inactive |  |  | 
2 | CC(C)c1ccc2ncccc2c1 | inactive | inactive | inactive | inactive | inactive | inactive | inactive | inactive | inactive | inactive | inactive |  |  | inactive | inactive | inactive |  | 
3 | CCCCCCCCCCCCCCCC(=O)OCC | inactive | inactive | inactive | inactive | inactive | inactive | inactive | inactive |  | inactive | inactive | inactive | inactive | inactive | inactive | inactive | inactive | inactive
4 | O=C(O)CNC(=O)c1ccccc1 | inactive | inactive | inactive | inactive | inactive | inactive | inactive | inactive |  | inactive | inactive | inactive | inactive | inactive | inactive | inactive | inactive | inactive
5 | CC(=O)Nc1ccc(S(=O)(=O)Cl)cc1 | inactive | inactive | inactive | inactive | inactive | inactive | inactive | inactive | inactive |  | inactive | inactive | inactive | inactive | inactive | inactive | inactive | inactive
6 | CC[C@@]1(c2ccccc2)NC(=O)N(C)C1=O | inactive | inactive | inactive | inactive | inactive | inactive | inactive | inactive | inactive |  | inactive | inactive | inactive | inactive | inactive | inactive | inactive | inactive
7 | CCC(C(=O)NC(=O)NC(C)=O)c1ccccc1 (stereo unspecified) | inactive | inactive | inactive | inactive | inactive | inactive | inactive | inactive |  | inactive | inactive | inactive | inactive | inactive | inactive | inactive | inactive | inactive
8 | CCCCCOC(=O)COc1cc(N2C(=O)C3=C(CCCC3)C2=O)c(F)cc1Cl | inactive | 61.1 µM (active) | inactive | inactive | inactive | inactive | inactive | inactive | inactive | inactive | inactive |  |  | inactive | inactive | inactive |  | 
9 | CC(C)c1ccc2cc(C(C)C)ccc2c1 | inactive | 48.6 µM (active) | inactive | inactive | inactive | inactive | inactive | inactive |  | inactive | inactive | inactive | inactive | inactive | inactive | inactive | inactive | inactive
10 | Cc1ccc(-c2ncc(Cl)cc2-c2ccc(S(C)(=O)=O)cc2)cn1 | inactive | inactive | inactive | inactive | inactive | inactive | inactive | inactive | inactive |  | inactive |  | inactive | inactive |  |  |  | 
11 | CC(CC(=O)Cl)CC(C)(C)C (stereo unspecified) | inactive | inactive | inactive | inactive | inactive | inactive | inactive | inactive |  | inactive | inactive | inactive | inactive | inactive | inactive | inactive | inactive | inactive
12 | O=Cc1cc(O)ccc1Br | inactive | 49.2 µM (active) | inactive | inactive | inactive | inactive | inactive | inactive | inactive |  | inactive | inactive | inactive | inactive | inactive | inactive |  | inactive
13 | CC(=O)NNC(C)=O | inactive | inactive | inactive | inactive | inactive | inactive | inactive | inactive | inactive |  | inactive | inactive | inactive | inactive | inactive | inactive | inactive | inactive
14 | COc1ccccc1OCC1CNC(=O)O1 (stereo unspecified) | inactive | inactive | inactive | inactive | inactive | inactive | inactive | inactive | inactive |  | inactive | inactive | inactive | inactive | inactive | inactive | inactive | 
15 | CN(C)CCOCCO | inactive | inactive | inactive | inactive | inactive | inactive | inactive | inactive | inactive |  | inactive |  | inactive |  | inactive | inactive | inactive | 
16 | CC1CC(OC(=O)C(O)c2ccccc2)CC(C)(C)N1C (stereo unspecified) | inactive | inactive | inactive | inactive | inactive | inactive | inactive | inactive |  | inactive | inactive | inactive | inactive | inactive | inactive | inactive | 0.41 µM (active) | inactive
17 | C=C(C)C1CC=C(C)C(=O)C1 (stereo unspecified) | inactive | inactive | inactive | inactive | inactive | 32.2 µM (active) | inactive | inactive | inactive |  | inactive | inactive | inactive | inactive | inactive | inactive | inactive | inactive
